Source: PubChem BioAssay
The list is not random: actives were taken first. Their share in the collection is about 4.6%.
CF NFkB inh – blocks PAF-induced NF-kB reporter in cystic fibrosis cells; AID 588850; 360,000 compounds, 0.86% hits; inhibition, % at 5 µM; KKLEB NF-kB-GFP reporter, GFP fluorescence overnight;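 active = at least 50% inhibition at 5 µM, scaled per plate between neutral and stimulator controls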;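 also: PAF is a Pseudomonas aeruginosa culture filtrate used as stimulus; plate controls were PAF-stimulated DMSO wells for no effect and unstimulated DMSO wells for full effect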
KKLEB cytotox – counter-screen for CF NF-kB inhibitors: cytotoxicity; KKLEB CF airway cells viability, ATPlite luminescence, overnight; active compounds read low; cells stimulated with P. aeruginosa culture filtrate; activity change (cytotoxicity), % at 5 µM; 360,000 compounds, 0.36% hits;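 active = corrected activity change at or below -50% at 5 µM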
HIF-2a inh – blocks HIF-2a reporter activity. 786-0 RCC cells HIF-2a reporter, luciferase luminescence, overnight. inhibition, % at 18.8 µM. 360,000 compounds, 0.72% hits. AID 624352;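 active = inhibition of the luminescence signal of 40% or more relative to plate controls, in a single-dose primary screen at 18.75 µM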
ABHD5-PLIN5 inh – ABHD5-PLIN5 protein interaction inhibition; Q00G26+Q8WTS1; Split G. princeps luciferase complementation, luminescence, 4 h; inhibition, % at 4 µM; 360,000 compounds, 0.78% hits;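 active = inhibition above the mean inhibition across every tested compound plus 3 SD, cut at about 22% in these data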;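 also: 0% = DMSO only wells and the 100% control is not disclosed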
Mdm2-MdmX inh – human Mdm2/MdmX binding inhibition | O15151+Q00987 | SaOS-2 split-luciferase Mdm2/MdmX complementation, luminescence | inhibition, % at 8 µM | 330,000 compounds, 3% hits | AID 485346;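 active = inhibition of at least 50% at 8 µM in the primary screen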
Peg3 promoter – inhibitors of Peg3 promoter; 360,000 compounds, 1.7% hits; AID 588405; inhibition, % at 20 µM; HeLa PEG-Prom luciferase reporter, luminescence, overnight;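 active = inhibition of at least 50% at 20 µM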
ABHD5-PLIN5 conf – confirmation of human ABHD5-PLIN5 interaction inhibitors; shares compounds with ABHD5-PLIN5 inh; biochemical ABHD5-PLIN5 interaction, luminescence; inhibition, % at 4 µM; 2,200 compounds, 67% hits; AID 651612; in the data active = inhibition above about 23%;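 also: 0% = DMSO vehicle wells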
HNF4 split-luc – active in HNF4 split-luciferase counter-screen for ABHD5-PLIN5 inhibitors | shares compounds with ABHD5-PLIN5 inh | HNF4 dimerization, luminescence, biochemical | inhibition, % at 4 µM | 2,200 compounds, 77% hits | AID 651674;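 active = mean inhibition across replicate wells exceeding the computed hit threshold, cut at about 13% in these data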;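 also: light from luciferase halves that rejoin when HNF4 fusion proteins dimerize; 0% = DMSO only wells and the 100% control is not given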
Active calls of the source: *; · = no result given.

SMILES | CF NFkB inh | KKLEB cytotox | HIF-2a inh | ABHD5-PLIN5 inh | Mdm2-MdmX inh | Peg3 promoter | ABHD5-PLIN5 conf | HNF4 split-luc
C#CCOCCOCCOCCNc1nc(N2CCN(C(=O)CCCCCCCCCCNC(=O)Cn3cc(C[C@@H](C)O)nn3)CC2)nc(N2CCN(C(=O)CCCCCCCCCCNC(=O)[C@H](CCCCN)n3cc(CCCC(=O)O)nn3)CC2)n1 | 21.6 | 6.2 | 3.6 | 36.0* | 1.6 | -7.6 | 0.5 | 13.5*
Cc1ccc(C2C3=C(CC(C)(C)CC3=O)N=C3c4ccccc4C(=O)C32)cc1 (stereo not drawn) | 23.7 | -2.6 | 29.9 | 28.1* | 36.3 | 31.8 | 58.0* | 69.3*
Cc1cc(N2CCOCC2)ccc1/C=C\[N+](=O)[O-] | 54.3* | -10.2 | 54.9* | 77.0* | 23.4 | 101.8* | 97.2* | 98.6*
COc1cccc(/C=C/C(=O)c2cccc([N+](=O)[O-])c2)c1 | 2.9 | 0.9 | -26.5 | 64.4* | 25.9 | 17.1 | 97.0* | 97.2*
CCCC1=NN(C(=O)C(=O)Nc2ccc(Br)cc2)C(O)(C(F)(F)F)C1 (stereo not drawn) | 27.4 | 2.4 | 3.2 | 23.3* | 23.0 | 6.3 | 37.5* | 41.6*
Cc1cc(C)nc(NC(=O)CN2C(=O)c3ccccc3S2(=O)=O)n1 | 0.7 | -1.3 | 9.6 | 2.1 | -4.6 | 3.3 | · | ·
CCN(CC(=O)Nc1c(F)cccc1F)C(=O)c1cccc(S(=O)(=O)N2CCCc3ccccc32)c1 | -10.5 | 8.0 | 14.0 | 7.2 | · | 23.8 | · | ·
COc1ccc(/C=C/C(=O)c2ccncc2)c2ccccc12 | 13.0 | -11.6 | 19.3 | 56.2* | 35.1 | 22.6 | 83.8* | 79.0*
COc1ccc(C=C2CS(=O)(=O)CC(=Cc3ccc(OC)cc3)C2=O)cc1 | 92.0* | -17.7 | 85.6* | 93.8* | · | 97.1* | 103.4* | 105.0*
COc1cc(OC)cc(-c2c(C#Cc3ccsc3)c3cc(-c4ccc5c(c4)OCO5)ccc3n2C)c1 | 7.4 | 12.9 | 9.6 | 97.8* | -16.3 | -14.8 | 5.7 | 1.2
COc1ccc(NC(=O)Nc2ccc3c(c2)N(C)C(=O)CS3)cc1OC | 9.2 | 10.7 | -4.1 | -1.8 | 35.4 | -2.3 | · | ·
O=c1c2ccccc2sn1-c1ccccc1F | 33.5 | 2.8 | -8.6 | -18.6 | · | -2.6 | · | ·
O=C(NCc1ccccc1)C(c1ccc(-c2ccccc2)cc1)n1c(=O)c(-c2ccco2)nc2ccccc21 (stereo not drawn) | · | · | -20.7 | 86.5* | · | · | 74.8* | 14.2*
COc1ccc(O[C@H]2C=C[C@@H](c3ccccc3)O[C@@H]2CO/N=C(\C)CCN2CCc3nc(-c4ccccc4)c(-c4ccccc4)cc3C2)cc1 | · | · | · | · | 15.5 | · | · | ·
O=C(CN1C(=O)COc2ccccc21)NC1CCCC1 | -8.6 | -0.3 | 3.8 | -3.8 | 17.4 | 11.9 | · | ·
O=C(c1ccccc1)c1ccc(CN2C(=O)c3ccccc3C2=O)o1 | 11.5 | 2.8 | -5.1 | 0.3 | 8.8 | -36.0 | · | ·
CCCC(=O)N(Cc1cc(=O)[nH]c2ccccc12)c1ccc(OC)cc1 | 15.8 | -0.9 | 17.2 | -1.5 | 15.0 | 23.4 | · | ·
Cc1ccc(-c2csc3nc(C)n(-n4c(C)ccc4C)c(=O)c23)o1 | 2.9 | 3.8 | -0.9 | 51.7* | 9.4 | 16.9 | 25.0* | 53.8*
COc1ccc(OC(=O)c2cccc([N+](=O)[O-])c2)c(C(=O)/C=C/c2cccs2)c1 | 8.3 | -8.1 | -47.8 | 41.7* | 10.5 | -81.1 | 56.7* | 52.6*
O=C(Nc1ncc(S(=O)(=O)c2ccc([N+](=O)[O-])cc2)s1)c1cccnc1 | -11.1 | -16.1 | 2.3 | 15.7 | 7.0 | -2.2 | · | ·
CC(=O)Nc1ccc(-c2cc(NC(C)=O)n(-c3ccccc3)n2)cc1 | 9.8 | 3.2 | 1.7 | 0.9 | 17.0 | 0.3 | · | ·
CC(C)n1c(=NC(=O)c2ccco2)c(C#N)cc2c(=O)n3ccccc3cc21 | 22.6 | -19.3 | 18.4 | 27.2* | 15.9 | 12.2 | 29.4* | 53.9*
